According to PubChem BioAssay AID1159580 (chemical genetic matrix, 2015):
The campaign covered roughly 5,500 compounds. About 2,000 (36%) were called active. Not shown: some 18% with an inconclusive outcome. No stated cut-off is given here; in the data, active means normalized growth mostly below about 0.91 (no sharp cut-off); inconclusive means no clear call, values can overlap the other calls; inactive means mostly above about 0.92. Some of the results follow.

Test: chemical genetic growth profiling, strain panel (AID 1159580);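 further: tested at 20 µM; growth read once vehicle control cultures reached saturation at 30 °C; 1 = growth at the plate median or of vehicle wells; lower values mean less growth of the strain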
Conditions: growth OD

Measured: normalized growth

COC(C)(C)CCC[C@H](C)C/C=C/C(C)=C/C(=O)OC(C)C
inactive: S. cerevisiae deletion strains, locus YJR075W, strain HOC1, active compounds read low 1.02 | S. cerevisiae deletion strains, locus YKL009W, strain mrt4, active compounds read low 0.979 | S. cerevisiae deletion strains, locus YKL068W, active compounds read low 1.01 | S. cerevisiae deletion strains, locus YKL085W, strain MDH1 (second series), active compounds read low 1 | S. cerevisiae deletion strains, locus YKL085W, strain MDH1, active compounds read low 1 | S. cerevisiae deletion strains, locus YKL160W, strain elf1, active compounds read low 1.02 | S. cerevisiae deletion strains, locus YKL190W, strain CNB1, active compounds read low 0.985 | S. cerevisiae deletion strains, locus YKR001C, strain vps1, active compounds read low 1.03 | S. cerevisiae deletion strains, locus YKR026C, strain gcn3, active compounds read low 1.02 | S. cerevisiae deletion strains, locus YKR091W, strain srl3, active compounds read low 1.02 | S. cerevisiae deletion strains, locus YLL001W, strain dnm1, active compounds read low 1.01 | S. cerevisiae deletion strains, locus YLL026W, active compounds read low 1.01 | S. cerevisiae deletion strains, locus YLL041C, strain sdh2, active compounds read low 1 | S. cerevisiae deletion strains, locus YLR027C, strain aat2, active compounds read low 1.01 | S. cerevisiae deletion strains, locus YLR039C, strain RIC1, active compounds read low 1.04 | S. cerevisiae deletion strains, locus YLR058C, strain SHM2, active compounds read low 1 | S. cerevisiae deletion strains, locus YLR102C, strain apc9, active compounds read low 1.02 | S. cerevisiae deletion strains, locus YLR113W, strain HOG1, active compounds read low 0.971 | S. cerevisiae deletion strains, locus YLR221C, strain rsa3, active compounds read low 0.973 | S. cerevisiae deletion strains, locus YLR258W, strain gsy2, active compounds read low 1.03 | S. cerevisiae deletion strains, locus YLR262C, strain YPT6 (second series), active compounds read low 0.953 | S. cerevisiae deletion strains, locus YLR262C, strain YPT6, active compounds read low 1.06 | S. cerevisiae deletion strains, locus YLR268W, strain sec22, active compounds read low 1.05 | S. cerevisiae deletion strains, locus YLR320W, strain mms22, active compounds read low 0.992 | S. cerevisiae deletion strains, locus YLR330W, strain CHS5, active compounds read low 1.01 | S. cerevisiae deletion strains, locus YLR342W, strain FKS1 (second series), active compounds read low 1.02 | S. cerevisiae deletion strains, locus YLR342W, strain FKS1, active compounds read low 1.01 | S. cerevisiae deletion strains, locus YLR357W, strain rsc2, active compounds read low 1.01 | S. cerevisiae deletion strains, locus YLR370C, strain arc18, active compounds read low 0.997 | S. cerevisiae deletion strains, locus YLR371W, strain rom2, active compounds read low 1.04 | S. cerevisiae deletion strains, locus YLR384C, strain iki3, active compounds read low 1 | S. cerevisiae deletion strains, locus YLR418C, strain cdc73, active compounds read low 1.05 | S. cerevisiae deletion strains, locus YML016C, strain PPZ1, active compounds read low 1.02 | S. cerevisiae deletion strains, locus YML032C, strain rad52, active compounds read low 1.03 | S. cerevisiae deletion strains, locus YML120C, strain ndi1, active compounds read low 1.01 | S. cerevisiae deletion strains, locus YML124C, strain tub3, active compounds read low 1.03 | S. cerevisiae deletion strains, locus YMR058W, strain fet3, active compounds read low 1.01 | S. cerevisiae deletion strains, locus YMR078C, strain ctf18, active compounds read low 1.02 | S. cerevisiae deletion strains, locus YMR125W, strain sto1, active compounds read low 1.02 | S. cerevisiae deletion strains, locus YMR129W, active compounds read low 1.01 | S. cerevisiae deletion strains, locus YMR205C, strain PFK2, active compounds read low 0.979 | S. cerevisiae deletion strains, locus YMR223W, strain ubp8, active compounds read low 1.02 | S. cerevisiae deletion strains, locus YMR231W, strain pep5, active compounds read low 1.03 | S. cerevisiae deletion strains, locus YMR263W, strain SAP30, active compounds read low 1.01 | S. cerevisiae deletion strains, locus YMR307W, strain GAS1, active compounds read low 1 | S. cerevisiae deletion strains, locus YNL067W, strain RPL9B, active compounds read low 1.01 | S. cerevisiae deletion strains, locus YNL071W, strain lat1, active compounds read low 1.01 | S. cerevisiae deletion strains, locus YNL128W, strain TEP1, active compounds read low 1.01 | S. cerevisiae deletion strains, locus YNL153C, strain GIM3, active compounds read low 1.01 | S. cerevisiae deletion strains, locus YNL183C, strain NPR1, active compounds read low 0.891 | S. cerevisiae deletion strains, locus YNL209W, strain ssb2, active compounds read low 0.998 | S. cerevisiae deletion strains, locus YNL233W, strain BNI4, active compounds read low 1.02 | S. cerevisiae deletion strains, locus YNL248C, strain rpa49, active compounds read low 0.996 | S. cerevisiae deletion strains, locus YNL250W, strain rad50, active compounds read low 1.03 | S. cerevisiae deletion strains, locus YNL271C, strain bni1, active compounds read low 1.03 | S. cerevisiae deletion strains, locus YNL298W, strain CLA4, active compounds read low 1.03 | S. cerevisiae deletion strains, locus YNL307C, strain MCK1, active compounds read low 1.04 | S. cerevisiae deletion strains, locus YNL322C, strain KRE1 (second series), active compounds read low 1.05 | S. cerevisiae deletion strains, locus YNL322C, strain KRE1, active compounds read low 1 | S. cerevisiae deletion strains, locus YNR049C, strain mso1, active compounds read low 1.02 | S. cerevisiae deletion strains, locus YNR052C, strain pop2, active compounds read low 1.02 | S. cerevisiae deletion strains, locus YOL006C, strain TOP1, active compounds read low 1.07 | S. cerevisiae deletion strains, locus YOL012C, strain htz1 1.31 | S. cerevisiae deletion strains, locus YOL147C, strain pex11, active compounds read low 1.02 | S. cerevisiae deletion strains, locus YOR001W, strain rrp6, active compounds read low 0.987 | S. cerevisiae deletion strains, locus YOR061W, strain CKA2, active compounds read low 1.01 | S. cerevisiae deletion strains, locus YOR069W, strain VPS5, active compounds read low 1 | S. cerevisiae deletion strains, locus YOR070C, strain gyp1, active compounds read low 0.993 | S. cerevisiae deletion strains, locus YOR080W, strain dia2, active compounds read low 1.02 | S. cerevisiae deletion strains, locus YOR083W, strain WHI5, active compounds read low 1.01 | S. cerevisiae deletion strains, locus YOR106W, strain vam3, active compounds read low 0.948 | S. cerevisiae deletion strains, locus YOR136W, strain idh2, active compounds read low 1.02 | S. cerevisiae deletion strains, locus YOR144C, strain elg1, active compounds read low 1.02 | S. cerevisiae deletion strains, locus YOR184W, strain ser1, active compounds read low 1.04 | S. cerevisiae deletion strains, locus YOR231W, strain MKK1, active compounds read low 0.984 | S. cerevisiae deletion strains, locus YOR265W, strain rbl2, active compounds read low 1.03 | S. cerevisiae deletion strains, locus YOR270C, strain vph1, active compounds read low 0.931 | S. cerevisiae deletion strains, locus YOR290C, strain snf2, active compounds read low 1.08 | S. cerevisiae deletion strains, locus YOR316C, strain cot1, active compounds read low 1.02 | S. cerevisiae deletion strains, locus YPL051W, strain arl3, active compounds read low 1 | S. cerevisiae deletion strains, locus YPL055C, strain LGE1, active compounds read low 1.01 | S. cerevisiae deletion strains, locus YPL078C, strain atp4, active compounds read low 1 | S. cerevisiae deletion strains, locus YPL106C, strain sse1, active compounds read low 1.05 | S. cerevisiae deletion strains, locus YPL240C, strain hsp82, active compounds read low 1.01 | S. cerevisiae deletion strains, locus YPL241C, strain CIN2, active compounds read low 0.999 | S. cerevisiae deletion strains, locus YPL256C, strain CLN2, active compounds read low 0.992 | S. cerevisiae deletion strains, locus YPR119W, strain clb2, active compounds read low 1.02 | S. cerevisiae deletion strains, locus YPR141C, strain kar3, active compounds read low 1.03 | S. cerevisiae deletion strains, locus YPR163C, strain tif3, active compounds read low 1.04 | S. cerevisiae deletion strains, locus YPR167C, strain met16, active compounds read low 1.02 | S. cerevisiae deletion strains, strain wtn01, active compounds read low 1.05 | S. cerevisiae strains, strain wild type, active compounds read low 1.01
